Records with an inconclusive call do not appear. Activity calls are given as the source filed them. The calls were made as follows, unless noted: active = hit-call score of the fitted dose curve at least 0.9, where 1 is the maximum; inactive = score below 0.9.
Tests used:
[1] = ATG_CRE_CIS: Attagene CIS-FACTORIAL HepG2 Assay for human cAMP Responsive Element (CRE) binding protein 3 (AID 2282926); details: HepG2 CRE cis-reporter, Attagene multiplexed mRNA; actives raise or lower the signal
Summary of the method: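 Endogenous CRE-binding activity in HepG2 is reported through a cis-regulated transfected reporter. Following a day of exposure, mRNA levels are determined by reverse transcription PCR and fluorescent fragment analysis; fits run in both directions versus DMSO.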

[2] = target: Aryl hydrocarbon receptor (Homo sapiens) (UniProt P35869); assay: ATG_Ahr_CIS: Attagene CIS-FACTORIAL HepG2 Assay for human Aryl Hydrocarbon Receptor (Ahr) (AID 2282930); details: HepG2 AhR cis-factorial reporter transcription; actives raise or lower the signal
Chain of Aryl hydrocarbon receptor (Homo sapiens) (P35869 whole entry, looked up): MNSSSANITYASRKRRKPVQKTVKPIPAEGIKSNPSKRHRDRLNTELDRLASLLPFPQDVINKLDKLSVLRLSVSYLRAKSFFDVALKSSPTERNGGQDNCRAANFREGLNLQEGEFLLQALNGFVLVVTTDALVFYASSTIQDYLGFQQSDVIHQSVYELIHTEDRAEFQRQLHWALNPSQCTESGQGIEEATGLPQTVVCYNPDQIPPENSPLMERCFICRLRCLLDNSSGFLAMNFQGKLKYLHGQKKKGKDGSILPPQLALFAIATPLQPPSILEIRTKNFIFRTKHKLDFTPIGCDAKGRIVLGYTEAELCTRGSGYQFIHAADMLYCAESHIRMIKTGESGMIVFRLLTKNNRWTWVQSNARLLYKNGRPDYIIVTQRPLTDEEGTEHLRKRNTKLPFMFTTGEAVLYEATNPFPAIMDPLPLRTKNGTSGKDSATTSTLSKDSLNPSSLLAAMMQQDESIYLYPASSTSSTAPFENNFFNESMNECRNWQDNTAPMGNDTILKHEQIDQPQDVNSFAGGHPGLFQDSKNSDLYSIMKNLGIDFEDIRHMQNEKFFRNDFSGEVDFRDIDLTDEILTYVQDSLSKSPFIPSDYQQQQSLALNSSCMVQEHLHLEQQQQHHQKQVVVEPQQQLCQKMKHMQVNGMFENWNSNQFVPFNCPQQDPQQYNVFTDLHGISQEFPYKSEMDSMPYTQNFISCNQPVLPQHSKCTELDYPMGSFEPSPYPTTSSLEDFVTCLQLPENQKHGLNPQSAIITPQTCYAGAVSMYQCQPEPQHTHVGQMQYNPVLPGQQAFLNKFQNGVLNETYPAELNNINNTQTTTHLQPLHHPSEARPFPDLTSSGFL
Summary of the method: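 HepG2, transient MRTU (cis) transfection, 24 h exposure. RNA → cDNA → PCR → 6-FAM primer extension → HpaI 2 h 37 C → CE. Fit: bidirectional, DMSO baseline.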

[3] = target: Paired box protein Pax-6 (Homo sapiens) (UniProt P26367); assay: ATG_Pax6_CIS: Attagene CIS-FACTORIAL HepG2 Assay for human Paired Box 6 (PAX6) (AID 2282956); details: HepG2 CIS-FACTORIAL PAX6 reporter transcription, RNA readout; actives raise or lower the signal
Chain of Paired box protein Pax-6 (Homo sapiens) (P26367 whole entry, looked up): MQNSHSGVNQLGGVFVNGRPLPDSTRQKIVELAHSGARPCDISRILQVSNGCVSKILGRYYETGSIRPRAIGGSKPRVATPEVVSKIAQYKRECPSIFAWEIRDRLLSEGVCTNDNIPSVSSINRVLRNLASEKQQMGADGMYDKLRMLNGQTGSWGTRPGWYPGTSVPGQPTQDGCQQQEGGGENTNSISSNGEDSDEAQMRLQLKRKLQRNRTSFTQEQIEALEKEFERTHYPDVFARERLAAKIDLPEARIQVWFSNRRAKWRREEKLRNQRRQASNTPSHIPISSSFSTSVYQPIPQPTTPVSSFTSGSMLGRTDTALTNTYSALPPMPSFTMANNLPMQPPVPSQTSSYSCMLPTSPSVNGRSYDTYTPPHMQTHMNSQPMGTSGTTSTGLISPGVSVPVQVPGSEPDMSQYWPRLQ
Summary of the method: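 HepG2 cells transiently transfected with multiplexed cis-promoter reporter units (endogenous TF activity) were dosed for 24 h. Reporter mRNA was quantified by RT-PCR, 6-FAM labeling, HpaI digestion and capillary electrophoresis; bidirectional fitting versus DMSO baseline.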

[4] = target: Transcription factor Sp1 (Homo sapiens) (UniProt P08047); assay: ATG_Sp1_CIS: Attagene CIS-FACTORIAL HepG2 Assay for human Specificity Protein 1 (Sp1) (AID 2282961); details: HepG2 Sp1 cis-reporter transcription, actives raise or lower the signal
Chain of Transcription factor Sp1 (Homo sapiens) (P08047 whole entry, looked up, the tested form may be a part): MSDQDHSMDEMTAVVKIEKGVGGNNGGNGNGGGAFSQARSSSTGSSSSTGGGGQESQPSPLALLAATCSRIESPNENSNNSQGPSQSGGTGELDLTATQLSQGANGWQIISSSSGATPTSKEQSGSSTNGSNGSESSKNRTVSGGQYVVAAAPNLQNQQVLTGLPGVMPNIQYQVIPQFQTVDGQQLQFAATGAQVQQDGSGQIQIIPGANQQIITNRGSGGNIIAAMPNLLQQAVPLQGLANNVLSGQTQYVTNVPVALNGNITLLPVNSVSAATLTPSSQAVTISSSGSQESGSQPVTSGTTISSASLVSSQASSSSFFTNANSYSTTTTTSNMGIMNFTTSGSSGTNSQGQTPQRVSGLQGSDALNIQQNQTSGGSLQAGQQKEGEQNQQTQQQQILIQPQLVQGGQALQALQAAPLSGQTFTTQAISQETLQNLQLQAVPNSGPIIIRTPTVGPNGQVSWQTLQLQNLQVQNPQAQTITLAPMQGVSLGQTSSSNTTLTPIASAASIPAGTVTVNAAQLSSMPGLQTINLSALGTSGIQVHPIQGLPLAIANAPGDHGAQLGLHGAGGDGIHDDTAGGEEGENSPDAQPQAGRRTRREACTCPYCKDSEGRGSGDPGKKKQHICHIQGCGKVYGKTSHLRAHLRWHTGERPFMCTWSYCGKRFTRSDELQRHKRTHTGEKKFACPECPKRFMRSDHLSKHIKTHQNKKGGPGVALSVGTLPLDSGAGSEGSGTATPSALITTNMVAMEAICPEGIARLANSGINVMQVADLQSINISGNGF
Summary of the method: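 Endpoint reflects endogenous Sp1 transcriptional activity, not an exogenous fusion protein: HepG2 cells with transfected cis-regulated reporters, 24 h dosing, RT-PCR/capillary electrophoresis mRNA read-out, DMSO-normalised bidirectional fit.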

[5] = ATG_SREBP_CIS: Attagene CIS-FACTORIAL HepG2 Assay for human Sterol Regulatory Element Binding (SREBP) (AID 2282962); details: HepG2 Attagene cis-factorial SREBP reporter, mRNA; actives raise or lower the signal
Summary of the method: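 HepG2 cells transiently transfected with multiplexed cis-element reporter units report endogenous transcription factor activity. After 24 h of chemical exposure, reporter mRNA was quantified by RT-PCR, 6-FAM labelling, HpaI digestion and capillary electrophoresis; bidirectional fits used DMSO as baseline.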

[6] = target: Signal transducer and activator of transcription 3 (Homo sapiens) (UniProt P40763); assay: ATG_STAT3_CIS: Attagene CIS-FACTORIAL HepG2 Assay for human Signal Transducer and Activator of Transcription 3 (STAT3) (AID 2282963); details: HepG2, Attagene cis-factorial STAT3 reporter transcription; actives raise or lower the signal
Chain of Signal transducer and activator of transcription 3 (Homo sapiens) (P40763 whole entry, looked up): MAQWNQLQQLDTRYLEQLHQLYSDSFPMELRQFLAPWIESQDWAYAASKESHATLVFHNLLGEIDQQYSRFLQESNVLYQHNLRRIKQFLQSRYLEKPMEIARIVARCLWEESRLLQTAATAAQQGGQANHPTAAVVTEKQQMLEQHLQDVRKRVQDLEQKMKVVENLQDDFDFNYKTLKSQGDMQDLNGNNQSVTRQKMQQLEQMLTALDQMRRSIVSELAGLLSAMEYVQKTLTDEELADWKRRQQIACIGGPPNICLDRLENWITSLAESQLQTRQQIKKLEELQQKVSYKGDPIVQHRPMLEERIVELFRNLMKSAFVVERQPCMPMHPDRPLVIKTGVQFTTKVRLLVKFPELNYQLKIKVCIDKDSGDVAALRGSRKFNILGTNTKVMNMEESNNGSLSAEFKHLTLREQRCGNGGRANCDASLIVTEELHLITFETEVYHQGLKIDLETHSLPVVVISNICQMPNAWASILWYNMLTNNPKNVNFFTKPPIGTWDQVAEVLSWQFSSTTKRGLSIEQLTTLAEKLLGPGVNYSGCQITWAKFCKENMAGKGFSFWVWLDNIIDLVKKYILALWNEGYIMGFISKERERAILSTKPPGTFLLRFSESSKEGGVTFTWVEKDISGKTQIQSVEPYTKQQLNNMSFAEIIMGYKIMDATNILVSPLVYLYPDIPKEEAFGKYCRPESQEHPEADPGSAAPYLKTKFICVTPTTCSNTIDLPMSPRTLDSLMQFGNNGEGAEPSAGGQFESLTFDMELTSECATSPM
Summary of the method: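 After a 24 h compound incubation, total RNA from MRTU-transfected HepG2 cells was converted to cDNA and reporter sequences PCR-amplified, labelled and profiled by capillary electrophoresis. Gain and loss of signal were referenced to DMSO.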

[7] = ATG_TA_CIS: Attagene CIS-FACTORIAL HepG2 Assay for human TA Basal Promoter (AID 2282964); details: HepG2 Attagene CIS-factorial TA basal promoter reporter; actives raise or lower the signal
Summary of the method: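 Background-control readout: TA basal promoter reporter mRNA, fitted in both directions relative to DMSO. Measured by RT-PCR and capillary electrophoresis 24 hours after treating HepG2 human liver cells transiently carrying multiplexed cis-regulated reporter constructs.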

[8] = ATG_TCF_b_cat_CIS: Attagene CIS-FACTORIAL HepG2 Assay for human T-Cell-Factor with beta-catenin (TCF/b-cat) (AID 2282965); details: HepG2 TCF/beta-catenin cis-reporter transcription, actives raise or lower the signal
Summary of the method: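 Measured: reporter mRNA in HepG2 transiently transfected with cis-promoter reporter units, 24 h after chemical addition. Fitting was bidirectional, DMSO as negative control.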

[9] = ATG_TAL_CIS: Attagene CIS-FACTORIAL HepG2 Assay for human TAL Basal Promoter (AID 2282966); details: HepG2 Attagene cis-factorial TAL promoter reporter; actives raise or lower the signal;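 also: background control endpoint measuring basal TAL promoter reporter mRNA not a specific factor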
Summary of the method: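 In this cell-based multiplex, HepG2 liver cells bearing cis-promoter reporter constructs are dosed for 24 hours. Total RNA is reverse-transcribed and amplified, labelled fragments are sized by capillary electrophoresis, and signal changes are fitted bidirectionally versus DMSO.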

[10] = ATG_TGFb_CIS: Attagene CIS-FACTORIAL HepG2 Assay for human Transforming Growth Factor (TGF) (AID 2282967); details: HepG2 Attagene CIS TGFb reporter, mRNA transcription; actives raise or lower the signal
Summary of the method: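 Endogenous TGFB1-linked transcription factor activity read as reporter mRNA via RT-PCR and capillary electrophoresis, 24 h after dosing transiently transfected HepG2 cells. Gain or loss of signal fitted relative to DMSO.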

[11] = ATG_VDRE_CIS: Attagene CIS-FACTORIAL HepG2 Assay for human Vitamin D Receptor Element (VDRE) (AID 2282968); details: HepG2 VDRE cis-reporter transcription, actives raise or lower the signal
Summary of the method: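 In transiently transfected HepG2 liver cells, gain or loss of reporter mRNA after 24 h exposure is scored relative to DMSO, using fluorescence detection by capillary electrophoresis of RT-PCR products.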

[12] = target: X-box-binding protein 1 (Homo sapiens) (UniProt P17861); assay: ATG_Xbp1_CIS: Attagene CIS-FACTORIAL HepG2 Assay for human X-box Binding Protein 1 (XBP1) (AID 2282972); details: HepG2 XBP1 cis-element reporter, Attagene multiplex; actives raise or lower the signal
Chain of X-box-binding protein 1 (Homo sapiens) (P17861 whole entry, looked up): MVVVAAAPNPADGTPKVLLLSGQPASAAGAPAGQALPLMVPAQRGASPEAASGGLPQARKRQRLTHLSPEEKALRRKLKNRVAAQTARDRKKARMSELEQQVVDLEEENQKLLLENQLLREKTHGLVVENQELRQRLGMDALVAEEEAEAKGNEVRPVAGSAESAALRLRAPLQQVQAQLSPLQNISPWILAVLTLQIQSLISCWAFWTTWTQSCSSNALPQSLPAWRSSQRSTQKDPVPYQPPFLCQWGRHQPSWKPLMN
Summary of the method: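 HepG2 cells transiently transfected with cis-regulated multiple reporter transcription units; endogenous transcription factor activity measured 24 hours after chemical dosing. Reporter mRNA quantified by RT-PCR, 6-FAM primer extension, HpaI digestion and capillary electrophoresis; bidirectional fitting versus DMSO.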

[13] = ATG_M_32_TRANS: Attagene TRANS-FACTORIAL HepG2 Assay for M32 Transcription Factor (Internal Marker) (AID 2282984; active = hit-call score of the fitted dose curve at least 0.9, where 1 is the maximum;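 also: transcript level of a background control reporter unit measured by RT-PCR and capillary electrophoresis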); details: HepG2 Attagene TRANS M32 internal marker reporter
Summary of the method: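 Using transiently transfected HepG2 cells exposed to test chemicals for 24 h, reporter transcripts are converted to labelled cDNA fragments and quantified by capillary electrophoresis. DMSO defines the activity baseline.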

[14] = target: Transcriptional activator Myb (Homo sapiens) (UniProt P10242); assay: ATG_Myb_CIS: Attagene CIS-FACTORIAL HepG2 Assay for human Myeloblastosis (Myb) Proto-Oncogene Transcription Factor (AID 2282986); details: HepG2 Attagene CIS-FACTORIAL Myb reporter transcription; actives raise or lower the signal
Chain of Transcriptional activator Myb (Homo sapiens) (P10242 whole entry, looked up): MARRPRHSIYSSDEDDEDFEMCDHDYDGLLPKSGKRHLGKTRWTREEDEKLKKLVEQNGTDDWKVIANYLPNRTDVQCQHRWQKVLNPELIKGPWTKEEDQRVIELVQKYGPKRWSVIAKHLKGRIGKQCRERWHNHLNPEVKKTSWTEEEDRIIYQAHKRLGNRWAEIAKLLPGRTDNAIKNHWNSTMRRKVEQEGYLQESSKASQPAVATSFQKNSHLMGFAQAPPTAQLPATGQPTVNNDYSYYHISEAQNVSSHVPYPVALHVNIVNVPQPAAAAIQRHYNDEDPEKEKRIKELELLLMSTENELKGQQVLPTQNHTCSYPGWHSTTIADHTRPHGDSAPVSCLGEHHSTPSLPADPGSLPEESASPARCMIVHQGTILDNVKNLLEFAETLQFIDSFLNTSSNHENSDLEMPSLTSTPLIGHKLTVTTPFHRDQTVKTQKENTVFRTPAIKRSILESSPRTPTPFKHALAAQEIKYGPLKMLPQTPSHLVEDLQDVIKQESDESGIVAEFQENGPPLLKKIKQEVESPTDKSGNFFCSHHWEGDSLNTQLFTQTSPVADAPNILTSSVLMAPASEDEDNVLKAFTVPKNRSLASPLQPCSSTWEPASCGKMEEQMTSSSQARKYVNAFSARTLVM
Summary of the method: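 In this HepG2 transient-transfection format, cis-regulated reporter mRNA is quantified 24 h post-dosing by RT-PCR with capillary electrophoresis, fitted bidirectionally to DMSO baseline.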

[15] = target: Nuclear respiratory factor 1 (Homo sapiens) (UniProt Q16656); assay: ATG_NRF1_CIS: Attagene CIS-FACTORIAL HepG2 Assay for human Nuclear Respiratory Factor 1 (NRF1) Orphan Gene (AID 2282987); details: HepG2 NRF1 cis-element reporter, Attagene multiplex; actives raise or lower the signal
Chain of Nuclear respiratory factor 1 (Homo sapiens) (Q16656 whole entry, looked up): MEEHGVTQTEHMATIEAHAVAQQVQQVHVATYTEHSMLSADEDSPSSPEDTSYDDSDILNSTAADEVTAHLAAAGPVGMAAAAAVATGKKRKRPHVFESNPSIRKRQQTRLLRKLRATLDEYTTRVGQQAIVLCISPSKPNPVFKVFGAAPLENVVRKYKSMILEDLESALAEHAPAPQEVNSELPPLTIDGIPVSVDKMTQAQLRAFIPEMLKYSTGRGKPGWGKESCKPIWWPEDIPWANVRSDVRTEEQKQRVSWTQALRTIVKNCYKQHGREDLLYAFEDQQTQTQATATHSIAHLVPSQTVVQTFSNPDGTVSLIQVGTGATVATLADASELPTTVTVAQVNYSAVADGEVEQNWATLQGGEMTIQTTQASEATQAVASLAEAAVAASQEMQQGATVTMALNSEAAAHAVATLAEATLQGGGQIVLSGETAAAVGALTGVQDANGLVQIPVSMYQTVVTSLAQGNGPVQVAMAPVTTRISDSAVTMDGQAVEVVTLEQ
Summary of the method: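 Using DMSO as baseline, gain- or loss-of-signal was fitted for reporter mRNA levels in HepG2 cells transiently transfected with cis-regulated reporter units. Samples were taken 24 h after dosing and read by RT-PCR with capillary electrophoresis.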

[16] = ATG_NFI_CIS: Attagene CIS-FACTORIAL HepG2 Assay for human Nuclear Factor I (NFI) (AID 2282989); details: HepG2 cis-regulatory reporter, NFI response element transcription; actives raise or lower the signal
Summary of the method: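 Reporter transcripts were measured by RT-PCR with fluorescent primer extension and capillary electrophoresis 24 h post-treatment. HepG2 cells carried transiently transfected cis-regulated reporter constructs reporting endogenous factor activity; gain or loss fitted against DMSO baseline.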

[17] = target: Myc proto-oncogene protein (Homo sapiens) (UniProt P01106); assay: ATG_Myc_CIS: Attagene CIS-FACTORIAL HepG2 Assay for human Myelocytomatosis (Myc) Proto-Oncogene Transcription Factor (AID 2282990); details: HepG2, Attagene cis-reporter transcription factor activity; actives raise or lower the signal
Chain of Myc proto-oncogene protein (Homo sapiens) (P01106 whole entry, looked up): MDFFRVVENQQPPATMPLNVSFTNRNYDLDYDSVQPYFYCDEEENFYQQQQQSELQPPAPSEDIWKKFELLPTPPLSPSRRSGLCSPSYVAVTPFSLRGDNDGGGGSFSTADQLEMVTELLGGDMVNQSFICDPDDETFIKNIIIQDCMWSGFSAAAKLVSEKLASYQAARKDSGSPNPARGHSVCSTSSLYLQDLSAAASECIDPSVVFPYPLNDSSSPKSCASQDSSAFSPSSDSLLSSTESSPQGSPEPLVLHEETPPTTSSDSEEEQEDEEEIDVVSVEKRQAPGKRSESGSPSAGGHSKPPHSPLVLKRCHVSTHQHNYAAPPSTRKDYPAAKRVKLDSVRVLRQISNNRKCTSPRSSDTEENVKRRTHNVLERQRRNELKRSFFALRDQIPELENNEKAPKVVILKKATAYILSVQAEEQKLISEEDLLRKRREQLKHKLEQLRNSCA
Summary of the method: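 Cells of the HepG2 human liver line bear multiple cis-driven reporter transcription units. Reporter mRNA after 24 h exposure is reverse-transcribed, amplified, labelled and resolved by capillary electrophoresis, with gain- or loss-of-signal fitting relative to DMSO.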

[18] = ATG_NF_kB_CIS: Attagene CIS-FACTORIAL HepG2 Assay for human Nuclear Factor Kappa B (NF-kB) (AID 2282991); details: HepG2 Attagene cis-factorial NF-kB reporter mRNA; actives raise or lower the signal
Summary of the method: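 Endpoint from a 52-component multiplexed HepG2 reporter panel: cis-regulated transcription units transiently transfected, 24 h dosing, reporter mRNA quantified by RT-PCR and capillary electrophoresis, scored as increase or decrease against DMSO.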

[19] = ATG_Oct_MLP_CIS: Attagene CIS-FACTORIAL HepG2 Assay for human Octamer-Binding Transcription Factor (Oct) (AID 2282993); details: HepG2 Attagene cis-factorial Oct reporter, mRNA; actives raise or lower the signal
Summary of the method: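 Readout is reporter transcript level from RT-PCR with fluorescent primer extension and capillary electrophoresis, fitted in both directions against DMSO. Transfected HepG2 reporter units report endogenous factor activity after 24 h dosing.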

[20] = target: Hepatocyte nuclear factor 3-beta (Homo sapiens) (UniProt Q9Y261); assay: ATG_FoxA2_CIS: Attagene CIS-FACTORIAL HepG2 Assay for human Forkhead box A2 (FOXA2) (AID 2282942); details: HepG2 cis-reporter transcription factor activity, 24 h; actives raise or lower the signal
Summary of the method: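 Measured: reporter mRNA induction or loss in HepG2 transiently carrying multiple cis-regulated reporter units, 24 h after dosing. Quantified by RT-PCR plus capillary electrophoresis, normalised to DMSO.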

Measured: AC50

O=[N+]([O-])c1ccc(Cl)cc1
not listed: [20]
inactive: all other assays above

CCNCC
not listed: [3] | [13] | [17] | [18]
inactive: all other assays above

Nc1ccccc1
not listed: [2] | [6] | [12] | [18] | [20]
inactive: all other assays above

N#Cc1cc(I)c(O)c(I)c1
active: [4] 100 µM | [11] 30.8 µM | [12] 33.6 µM | [19] 39.3 µM
not listed: [1]
inactive: all other assays above

c1ccc2c(c1)CCCC2
not listed: [6] | [17]
inactive: all other assays above

O=C(O)C(Br)Br
not listed: [2] | [6] | [13]
inactive: all other assays above

Cc1cc(C)c(C2=C(OC(=O)CC(C)(C)C)C3(CCCC3)OC2=O)c(C)c1
active: [1] 127 µM | [3] 104 µM | [4] 88.6 µM | [5] 166 µM | [12] 104 µM | [16] 145 µM | [17] 189 µM | [19] 128 µM
not listed: [11]
inactive: all other assays above

C=CC(=O)OCCO
active: [1] 116 µM | [4] 156 µM | [5] 172 µM | [11] 116 µM | [12] 131 µM | [16] 164 µM | [18] 17.1 µM | [19] 100 µM
not listed: [2] | [13]
inactive: all other assays above

N#CCCCl
not listed: [2] | [13]
inactive: all other assays above

c1ccc(Nc2ccc3ccccc3c2)cc1
not listed: [2] | [3] | [11] | [12]
inactive: all other assays above

CCC1CCC(=O)O1 (configuration not stated)
not listed: [2] | [3] | [17] | [18]
inactive: all other assays above

CC=Cc1ccc2c(c1)OCO2
active: [8] 80.8 µM | [10] 0.0749 µM
not listed: [2]
inactive: all other assays above

O=C(O)CCl
not listed: [2] | [6] | [18]
inactive: all other assays above

O=C1C=CC(=O)C=C1
active: [2] 2.15 µM
not listed: [6] | [11]
inactive: all other assays above

COC(=O)COc1ccc(Cl)cc1Cl
not listed: [2] | [6] | [12]
inactive: all other assays above
